# Assay results as given in PubChem BioAssay (NCATS).
# Inconclusive results are not listed. Where a call stands in place of a potency, no number is given. Calls of active or inactive are those of the source. The call rests on the fitted dose curve; in most records, active means well fitted curve in the direction sought with a large enough effect; inconclusive means small, poorly fitted or top-dose-only effect, or another doubt; inactive means no such curve, though single readings can be large; an effect the other way counts as inactive or inconclusive.
# Key:
# [1] = Quantitative High-Throughput drug screen in 47 multiple myeloma cell lines against the NCATS MIPE library collection: FR4_PLB cell viability assay (AID 1918924; further: nearly all actives have a fitted effect of over 35% in size; further: potency means the concentration at half of the fitted maximal effect)
# Outline: (§1)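 Approved and investigational drugs from MIPE 4.0 were added by pin tool to 500 cells per well. After 48 hours at 37C, ATP-based CellTiter-Glo luminescence indicated remaining viability.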
# [2] = Quantitative High-Throughput drug screen in 47 multiple myeloma cell lines against the NCATS MIPE library collection: Delta47_JCRB cell viability assay (AID 1918925; further: nearly all actives have a fitted effect of over 45% in size; further: potency means the concentration at half of the fitted maximal effect)
# Outline: (§2)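 Viability readout: CellTiter-Glo luminescence following 5 min room-temperature incubation with reagent. Prior exposure: 48 h, 37C, humidified 5% CO2, 500 cells per well.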
# [3] = Quantitative High-Throughput drug screen in 47 multiple myeloma cell lines against the NCATS MIPE library collection: EJM_DSMZ cell viability assay (AID 1918926; further: nearly all actives have a fitted effect of over 30% in size; further: potency means the concentration at half of the fitted maximal effect)
# Outline: as §2
# [4] = Quantitative High-Throughput drug screen in 47 multiple myeloma cell lines against the NCATS MIPE library collection: AMO1_DSMZ cell viability assay (AID 1918927; further: nearly all actives have a fitted effect of over 30% in size; further: potency means the concentration at half of the fitted maximal effect)
# Outline: as §2
# [5] = Quantitative High-Throughput drug screen in 47 multiple myeloma cell lines against the NCATS MIPE library collection: ARD_JJKsccE7 cell viability assay (AID 1918929; further: potency means the concentration at half of the fitted maximal effect)
# Outline: as §2
# [6] = Quantitative High-Throughput drug screen in 47 multiple myeloma cell lines against the NCATS MIPE library collection: Karpas620_DSMZ cell viability assay (AID 1918959); further: nearly all actives have a fitted effect of over 30% in size; further: potency means the concentration at half of the fitted maximal effect
# Outline: as §1
# [7] = Quantitative High-Throughput drug screen in 47 multiple myeloma cell lines against the NCATS MIPE library collection: KMM1_JCRB cell viability assay (AID 1918960); further: nearly all actives have a fitted effect of over 30% in size; further: potency means the concentration at half of the fitted maximal effect
# Outline: (§3)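 CellTiter-Glo luminescence after 48 h exposure gives viability, scaled between DMSO-only (100%) and media-only (0%) controls. Library compounds are pinned onto 500 myeloma cells per well, incubated at 37C with 5% CO2.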
# [8] = Quantitative High-Throughput drug screen in 47 multiple myeloma cell lines against the NCATS MIPE library collection: JIM3_ECACC cell viability assay (AID 1918963; further: nearly all actives have a fitted effect of over 35% in size; further: potency means the concentration at half of the fitted maximal effect)
# Outline: as §1
# [9] = Quantitative High-Throughput drug screen in 47 multiple myeloma cell lines against the NCATS MIPE library collection: JIM1_ECACC cell viability assay (AID 1918964; further: potency means the concentration at half of the fitted maximal effect)
# Outline: as §2
# [10] = Quantitative High-Throughput drug screen in 47 multiple myeloma cell lines against the NCATS MIPE library collection: INA6_PLB cell viability assay (AID 1918965; further: nearly all actives have a fitted effect of over 55% in size; further: potency means the concentration at half of the fitted maximal effect)
# Outline: (§4)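 Inhibition of cell viability is measured here. Each line was plated at 500 cells per well, treated with MIPE 4.0 drugs, kept 48 hours at 37C, then assayed for ATP content by CellTiter-Glo luminescence.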
# [11] = Quantitative High-Throughput drug screen in 47 multiple myeloma cell lines against the NCATS MIPE library collection: JJN3_DSMZ cell viability assay (AID 1918966; further: nearly all actives have a fitted effect of over 50% in size; further: potency means the concentration at half of the fitted maximal effect)
# Outline: as §2
# [12] = Quantitative High-Throughput drug screen in 47 multiple myeloma cell lines against the NCATS MIPE library collection: H1112_PLB cell viability assay (AID 1918967; further: nearly all actives have a fitted effect of over 30% in size; further: potency means the concentration at half of the fitted maximal effect)
# Outline: as §2
# [13] = Quantitative High-Throughput drug screen in 47 multiple myeloma cell lines against the NCATS MIPE library collection: Karpas25_ECACC cell viability assay (AID 1918968; further: nearly all actives have a fitted effect of over 35% in size; further: potency means the concentration at half of the fitted maximal effect)
# Outline: as §2
# [14] = Quantitative High-Throughput drug screen in 47 multiple myeloma cell lines against the NCATS MIPE library collection: KMS27_JCRB cell viability assay (AID 1918970); further: nearly all actives have a fitted effect of over 30% in size; further: potency means the concentration at half of the fitted maximal effect
# Outline: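 KMS27_JCRB myeloma cells, 500 per well, exposed 48 h at 37 C, 5% CO2 to MIPE 4.0 compounds. Viability from ATP by CellTiter-Glo luminescence, normalized to DMSO (100%) and medium-only (0%) wells.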
# [15] = Quantitative High-Throughput drug screen in 47 multiple myeloma cell lines against the NCATS MIPE library collection: KMS12PE_JCRB cell viability assay (AID 1918972); further: nearly all actives have a fitted effect of over 30% in size; further: potency means the concentration at half of the fitted maximal effect
# Outline: as §4
# [16] = Primary redox qHTS assay for identification of artifact compounds. (AID 1845223)
# Outline: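 Redox-cycling detection via DTT (250 uM final) oxidation coupled to Amplex Red (25 uM)/HRP (250 mU/mL) in HBSS. 15 min preincubation plus 30 min after DTT, room temperature. Ex/Em 525/598 nm; 4-parameter Hill fit against DMSO and 10 uM DA3003.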
# [17] = Quantitative High-Throughput drug screen in 47 multiple myeloma cell lines against the NCATS MIPE library collection: ARP1_JJKsccF8 cell viability assay (AID 1918928; further: nearly all actives have a fitted effect of over 40% in size; further: potency means the concentration at half of the fitted maximal effect)
# Outline: as §3
# [18] = Quantitative High-Throughput drug screen in 47 multiple myeloma cell lines against the NCATS MIPE library collection: KHM11_PLB cell viability assay (AID 1918962); further: nearly all actives have a fitted effect of over 35% in size; further: potency means the concentration at half of the fitted maximal effect
# Outline: as §1
# [19] = Quantitative High-Throughput drug screen in 47 multiple myeloma cell lines against the NCATS MIPE library collection: KMS20_JCRB cell viability assay (AID 1918973); further: nearly all actives have a fitted effect of over 45% in size; further: potency means the concentration at half of the fitted maximal effect
# Outline: as §2
# [20] = Quantitative High-Throughput drug screen in 47 multiple myeloma cell lines against the NCATS MIPE library collection: Karpas417_ECACC cell viability assay (AID 1918961); conditions: Karpas417 myeloma viability, CellTiter-Glo ATP luminescence, 48 h; viability (% of DMSO): at 45.8 µM (top of the series); further: potency means the concentration at half of the fitted maximal effect
# Outline: as §4
Structure (SMILES),Potency [1],Potency [2],Potency [3],Potency [4],Potency [5],Potency [6],Potency [7],Potency [8],Potency [9],Potency [10],Potency [11],Potency [12],Potency [13],Potency [14],Potency [15],outcome [16],Potency [17],Potency [18],Potency [19],Potency [20]
Cn1cc(C2=C(c3cn(C4CCN(Cc5ccccn5)CC4)c4ccccc34)C(=O)NC2=O)c2ccccc21,16.6 µM (active),5.9 µM (active),11.8 µM (active),0.935 µM (active),9.35 µM (active),5.9 µM (active),4.18 µM (active),8.33 µM (active),1.32 µM (active),4.69 µM (active),14.8 µM (active),10.5 µM (active),8.33 µM (active),18.7 µM (active),2.35 µM (active),,,,,
O=C(O)C(=O)c1cn(Cc2ccccc2)c2ccc(-c3ccc(OC(F)(F)F)cc3)cc12,inactive,20.9 µM (active),inactive,inactive,inactive,inactive,inactive,18.7 µM (active),inactive,,,14.8 µM (active),16.6 µM (active),inactive,7.43 µM (active),inactive,inactive,,,
CC(C)CC(N(C)C)C1(c2ccc(Cl)cc2)CCC1 (stereo not drawn),,,,inactive,inactive,inactive,inactive,inactive,inactive,,inactive,5.26 µM (active),,inactive,inactive,,inactive,inactive,,
CN(C)CCN(C)CCc1ccc(Cl)c(Cl)c1,inactive,,inactive,20.9 µM (active),inactive,inactive,inactive,inactive,,inactive,inactive,inactive,,inactive,23.5 µM (active),,inactive,,inactive,
CN(C)[C@@H]1C(=O)C(C(N)=O)=C(O)[C@@]2(O)C(=O)C3=C(O)c4c(O)cccc4[C@@](C)(O)[C@H]3C[C@@H]12,,inactive,inactive,inactive,inactive,inactive,inactive,,inactive,,,inactive,inactive,inactive,inactive,,16.6 µM (active),inactive,,inactive
O=P1(NCCCl)OCCCN1CCCl (stereo not drawn),16.6 µM (active),,inactive,5.9 µM (active),,,,20.9 µM (active),,,,,,,,,,,,
Cc1cccc(C)c1NC(=O)CN1CCCC1=O,,inactive,inactive,,inactive,inactive,inactive,inactive,,inactive,,inactive,inactive,inactive,inactive,,inactive,inactive,,
NCC1(CC(=O)O)CCCCC1,inactive,,inactive,inactive,inactive,inactive,inactive,inactive,,inactive,inactive,inactive,inactive,,inactive,,inactive,,,
CC(O)(CS(=O)(=O)c1ccc(F)cc1)C(=O)Nc1ccc(C#N)c(C(F)(F)F)c1 (stereo not drawn),,0.296 µM (active),0.187 µM (active),0.662 µM (active),1.66 µM (active),2.09 µM (active),2.64 µM (active),2.96 µM (active),4.18 µM (active),0.59 µM (active),4.69 µM (active),0.235 µM (active),0.264 µM (active),2.35 µM (active),1.66 µM (active),inactive,,1.87 µM (active),935 nM (active),372 nM (active)
CNC(=O)c1ccc(N2C(=S)N(c3ccc(C#N)c(C(F)(F)F)c3)C(=O)C23CCC3)cc1F,inactive,4.18 µM (active),1.48 µM (active),2.64 µM (active),16.6 µM (active),18.7 µM (active),16.6 µM (active),23.5 µM (active),,16.6 µM (active),,3.72 µM (active),2.96 µM (active),inactive,,inactive,inactive,33.2 µM (active),8330 nM (active),
Cn1c(CCCC(=O)O)nc2cc(N(CCCl)CCCl)ccc21,16.6 µM (active),1.18 µM (active),,,inactive,inactive,inactive,inactive,,18.7 µM (active),,,,inactive,inactive,,,,,
O=c1[nH]c2ccccc2n1C1CCN(CCCC(c2ccc(F)cc2)c2ccc(F)cc2)CC1,,,,,,,,,,,,,,,,inactive,,,,
N[C@@H](Cc1ccc(N(CCCl)CCCl)cc1)C(=O)O,20.9 µM (active),13.2 µM (active),14.8 µM (active),18.7 µM (active),18.7 µM (active),10.5 µM (active),13.2 µM (active),16.6 µM (active),10.5 µM (active),1.32 µM (active),11.8 µM (active),6.62 µM (active),13.2 µM (active),3.72 µM (active),16.6 µM (active),,16.6 µM (active),20.9 µM (active),,2960 nM (active)
C[C@@H]1O[C@@H](O[C@H]2C[C@@H](O)[C@]3(CO)[C@H]4[C@H](O)C[C@]5(C)[C@@H](C6=CC(=O)OC6)CC[C@]5(O)[C@@H]4CC[C@]3(O)C2)[C@H](O)[C@H](O)[C@H]1O,0.0093 µM (active),0.0296 µM (active),0.0235 µM (active),0.0093 µM (active),0.0148 µM (active),0.0372 µM (active),,0.0418 µM (active),0.0132 µM (active),0.0235 µM (active),0.105 µM (active),0.0833 µM (active),0.0372 µM (active),0.0187 µM (active),0.0105 µM (active),inactive,0.0418 µM (active),0.0372 µM (active),23.5 nM (active),
COc1ccc(C(CN(C)C)C2(O)CCCCC2)cc1 (stereo not drawn),inactive,inactive,,,inactive,inactive,,inactive,inactive,,,,inactive,inactive,,,inactive,,,
Cc1cc(SCc2sc(-c3ccc(C(F)(F)F)c(F)c3)nc2C)ccc1OCC(=O)O,inactive,,inactive,,,,,20.9 µM (active),,,inactive,20.9 µM (active),16.6 µM (active),,18.7 µM (active),,,,,
O=c1[nH]c2ccccc2n1CCCN1CCC(n2c(=O)[nH]c3cc(Cl)ccc32)CC1,inactive,,,,,20.9 µM (active),,inactive,,18.7 µM (active),inactive,,0.0372 µM (active),,18.7 µM (active),,,inactive,,
O=C1CC[C@@]2(O)[C@H]3Cc4ccc(O)c5c4[C@@]2(CCN3CC2CC2)[C@H]1O5,inactive,,,,inactive,inactive,inactive,inactive,inactive,8.33 µM (active),,inactive,inactive,inactive,inactive,,inactive,,,inactive
CN(C)CCc1ccc(O)cc1,inactive,inactive,,inactive,inactive,inactive,inactive,inactive,,,,inactive,,inactive,inactive,,,,,inactive
